Measured values taken from PubChem BioAssay AID1159580 (chemical genetic matrix, 2015).
Several values for one entry are separate records, joined by “and”; a condition that tells them apart may be missing. Equal entries are not always repeated. The whole screen tested about 5,500 compounds, of which about 2,000 (36%) were called active. Not shown: some 18% with an inconclusive outcome. No stated cut-off is given here; in the data, active means normalized growth mostly below about 0.91 (no sharp cut-off); inconclusive means no clear call, values can overlap the other calls; inactive means mostly above about 0.92. Some of the results follow.

Test: chemical genetic growth profiling, strain panel (AID 1159580);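 further: tested at 20 µM; growth read once vehicle control cultures reached saturation at 30 °C; 1 = growth at the plate median or of vehicle wells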
Details: S. cerevisiae deletion strains, growth OD

Measured: normalized growth

COc1ccc(C(=O)/C=C/c2ccccc2)cc1
inactive: locus YAL021C, strain ccr4, stronger effect = lower value 1.01 | locus YAL026C, strain drs2, stronger effect = lower value 0.924 | locus YAL030W, strain snc1, stronger effect = lower value 0.951 | locus YBL061C, strain skt5, stronger effect = lower value 0.947 | locus YBR171W, strain sec66, stronger effect = lower value 0.939 | locus YBR229C, strain ROT2, stronger effect = lower value 0.991 | locus YBR231C, strain swc5, stronger effect = lower value 0.927 | locus YBR279W, strain paf1, stronger effect = lower value 0.951 | locus YCL069W, strain vba3, stronger effect = lower value 0.944 | locus YCR088W, strain abp1, stronger effect = lower value 0.965 | locus YDL005C, strain med2, stronger effect = lower value 0.992 | locus YDL035C, strain GPR1, stronger effect = lower value 0.921 | locus YDL040C, strain nat1, stronger effect = lower value 1.01 | locus YDL101C, strain DUN1, stronger effect = lower value 0.941 | locus YDL185W, strain tfp1, stronger effect = lower value 0.942 | locus YDR001C, strain nth1, stronger effect = lower value 0.982 | locus YDR069C, strain doa4, stronger effect = lower value 0.995 | locus YDR150W, strain NUM1, stronger effect = lower value 1.01 | locus YDR159W, strain sac3, stronger effect = lower value 0.956 | locus YDR162C, strain NBP2, stronger effect = lower value 0.965 | locus YDR195W, strain ref2 1.1 | locus YDR297W, strain sur2, stronger effect = lower value 0.939 | locus YDR334W, strain swr1, stronger effect = lower value 0.999 | locus YDR388W, stronger effect = lower value 0.955 | locus YEL037C, strain rad23, stronger effect = lower value 0.982 | locus YER015W, strain faa2, stronger effect = lower value 0.956 | locus YER111C, strain swi4, stronger effect = lower value 0.968 | locus YER167W, strain BCK2, stronger effect = lower value 0.994 | locus YFR010W, strain ubp6, stronger effect = lower value 0.96 | locus YGL167C, strain pmr1, stronger effect = lower value 0.971 | locus YHR013C, strain ard1, stronger effect = lower value 0.947 | locus YHR027C, strain rpn1, stronger effect = lower value 0.939 | locus YHR079C, strain IRE1 (second series), stronger effect = lower value 0.932 | locus YHR094C, strain hxt1, stronger effect = lower value 0.941 | locus YIL066C, strain RNR3, stronger effect = lower value 0.919 | locus YIL073C, strain SPO22, stronger effect = lower value 0.889 | locus YIL125W, strain kgd1, stronger effect = lower value 0.985 | locus YJL092W, strain hpr5, stronger effect = lower value 0.965 | locus YJL115W, strain asf1, stronger effect = lower value 0.984 | locus YJL134W, strain LCB3, stronger effect = lower value 0.99 | locus YJL154C, strain vps35, stronger effect = lower value 0.995 | locus YJL168C, strain set2, stronger effect = lower value 0.959 | locus YJL187C, strain SWE1 (second series), stronger effect = lower value 0.908 | locus YJR066W, strain TOR1, stronger effect = lower value 0.841 | locus YKL068W, stronger effect = lower value 0.983 | locus YKL085W, strain MDH1 (second series), stronger effect = lower value 0.974 | locus YKL085W, strain MDH1, stronger effect = lower value 0.974 | locus YKL190W, strain CNB1, stronger effect = lower value 1.01 | locus YKR026C, strain gcn3, stronger effect = lower value 0.983 | locus YKR091W, strain srl3, stronger effect = lower value 0.982 | locus YLL026W, stronger effect = lower value 0.971 | locus YLL041C, strain sdh2, stronger effect = lower value 0.999 | locus YLR039C, strain RIC1, stronger effect = lower value 0.792 | locus YLR058C, strain SHM2, stronger effect = lower value 0.899 | locus YLR102C, strain apc9, stronger effect = lower value 0.964 | locus YLR258W, strain gsy2, stronger effect = lower value 0.936 | locus YLR357W, strain rsc2, stronger effect = lower value 0.957 | locus YLR370C, strain arc18, stronger effect = lower value 0.978 | locus YLR384C, strain iki3, stronger effect = lower value 0.969 | locus YML016C, strain PPZ1, stronger effect = lower value 0.947 | locus YML120C, strain ndi1, stronger effect = lower value 0.954 | locus YML124C, strain tub3, stronger effect = lower value 0.958 | locus YMR129W, stronger effect = lower value 0.985 | locus YMR231W, strain pep5, stronger effect = lower value 1 | locus YMR307W, strain GAS1, stronger effect = lower value 0.939 | locus YNL067W, strain RPL9B, stronger effect = lower value 0.954 | locus YNL128W, strain TEP1, stronger effect = lower value 0.922 | locus YNL183C, strain NPR1, stronger effect = lower value 0.838 | locus YNL209W, strain ssb2, stronger effect = lower value 0.968 | locus YNL250W, strain rad50, stronger effect = lower value 0.958 | locus YNL271C, strain bni1, stronger effect = lower value 0.92 | locus YNL322C, strain KRE1 (second series), stronger effect = lower value 0.917 | locus YNR049C, strain mso1, stronger effect = lower value 0.995 | locus YNR052C, strain pop2, stronger effect = lower value 0.941 | locus YOL006C, strain TOP1, stronger effect = lower value 0.664 | locus YOL012C, strain htz1 0.771 | locus YOR001W, strain rrp6, stronger effect = lower value 0.905 | locus YOR061W, strain CKA2, stronger effect = lower value 0.981 | locus YOR069W, strain VPS5, stronger effect = lower value 0.958 | locus YOR070C, strain gyp1, stronger effect = lower value 0.928 | locus YOR080W, strain dia2, stronger effect = lower value 0.981 | locus YOR136W, strain idh2, stronger effect = lower value 0.939 | locus YOR265W, strain rbl2, stronger effect = lower value 0.994 | locus YOR316C, strain cot1, stronger effect = lower value 0.966 | locus YPL240C, strain hsp82, stronger effect = lower value 0.954 | locus YPR119W, strain clb2, stronger effect = lower value 0.964 | locus YPR141C, strain kar3, stronger effect = lower value 0.965
0.95 (inactive) and 0.812 (active): locus YHR030C, strain SLT2, stronger effect = lower value
active: locus YBR009C, strain hhf1, stronger effect = lower value 0.825 | locus YBR021W, strain FUR4, stronger effect = lower value 0.782 | locus YBR023C, strain chs3, stronger effect = lower value 0.911 | locus YCL011C, strain gbp2, stronger effect = lower value 0.902 | locus YCL016C, strain dcc1, stronger effect = lower value 0.876 | locus YCL029C, strain bik1, stronger effect = lower value 0.822 | locus YCL061C, strain MRC1, stronger effect = lower value 0.846 | locus YDL074C, strain BRE1, stronger effect = lower value 0.738 | locus YDL192W, strain arf1, stronger effect = lower value 0.832 | locus YDR101C, strain arx1, stronger effect = lower value 0.867 | locus YDR137W, strain rgp1, stronger effect = lower value 0.845 | locus YDR318W, strain mcm21, stronger effect = lower value 0.798 | locus YDR335W, strain msn5, stronger effect = lower value 0.889 | locus YDR392W, strain spt3, stronger effect = lower value 0.194 | locus YDR502C, strain sam2, stronger effect = lower value 0.787 | locus YEL003W, strain gim4, stronger effect = lower value 0.856 | locus YEL061C, strain CIN8 (second series), stronger effect = lower value 0.844 | locus YER016W, strain bim1, stronger effect = lower value 0.91 | locus YER110C, stronger effect = lower value 0.873 | locus YER155C, strain BEM2 (second series), stronger effect = lower value 0.268 | locus YER155C, strain BEM2, stronger effect = lower value 0.686 | locus YGL078C, strain dbp3, stronger effect = lower value 0.906 | locus YGL086W, strain mad1, stronger effect = lower value 0.779 | locus YGL173C, strain kem1, stronger effect = lower value 0.889 | locus YGL227W, strain vid30, stronger effect = lower value 0.892 | locus YGL240W, strain doc1, stronger effect = lower value 0.762 | locus YGL248W, strain PDE1, stronger effect = lower value 0.824 | locus YGL253W, strain hxk2, stronger effect = lower value 0.908 | locus YGR135W, strain pre9, stronger effect = lower value 0.696 | locus YGR252W, strain gcn5, stronger effect = lower value 0.629 | locus YHR079C, strain IRE1, stronger effect = lower value 0.756 | locus YHR129C, strain ARP1, stronger effect = lower value 0.87 | locus YHR142W, strain chs7, stronger effect = lower value 0.767 | locus YHR200W, strain rpn10, stronger effect = lower value 0.866 | locus YIR030C, strain dcg1, stronger effect = lower value 0.888 | locus YJL095W, strain BCK1 (second series), stronger effect = lower value 0.886 | locus YJL095W, strain BCK1, stronger effect = lower value 0.544 and 0.84 | locus YJL129C, strain trk1, stronger effect = lower value 0.859 | locus YJL164C, strain tpk1, stronger effect = lower value 0.887 | locus YJL166W, strain qcr8, stronger effect = lower value 0.746 | locus YJL187C, strain SWE1, stronger effect = lower value 0.917 | locus YKL009W, strain mrt4, stronger effect = lower value 0.834 | locus YKL160W, strain elf1, stronger effect = lower value 0.878 | locus YKR001C, strain vps1, stronger effect = lower value 0.783 | locus YLL001W, strain dnm1, stronger effect = lower value 0.898 | locus YLR027C, strain aat2, stronger effect = lower value 0.846 | locus YLR113W, strain HOG1, stronger effect = lower value 0.628 | locus YLR221C, strain rsa3, stronger effect = lower value 0.809 | locus YLR262C, strain YPT6 (second series), stronger effect = lower value 0.855 | locus YLR268W, strain sec22, stronger effect = lower value 0.818 | locus YLR320W, strain mms22, stronger effect = lower value 0.525 | locus YLR330W, strain CHS5, stronger effect = lower value 0.854 | locus YLR342W, strain FKS1, stronger effect = lower value 0.839 | locus YLR371W, strain rom2, stronger effect = lower value 0.796 | locus YLR418C, strain cdc73, stronger effect = lower value 0.358 | locus YML032C, strain rad52, stronger effect = lower value 0.746 | locus YMR058W, strain fet3, stronger effect = lower value 0.803 | locus YMR078C, strain ctf18, stronger effect = lower value 0.73 | locus YMR125W, strain sto1, stronger effect = lower value 0.856 | locus YMR205C, strain PFK2, stronger effect = lower value 0.707 | locus YMR223W, strain ubp8, stronger effect = lower value 0.852 | locus YNL071W, strain lat1, stronger effect = lower value 0.307 | locus YNL233W, strain BNI4, stronger effect = lower value 0.777 | locus YNL248C, strain rpa49, stronger effect = lower value 0.687 | locus YNL298W, strain CLA4, stronger effect = lower value 0.858 | locus YNL307C, strain MCK1, stronger effect = lower value 0.239 | locus YOL147C, strain pex11, stronger effect = lower value 0.752 | locus YOR083W, strain WHI5, stronger effect = lower value 0.86 | locus YOR106W, strain vam3, stronger effect = lower value 0.823 | locus YOR144C, strain elg1, stronger effect = lower value 0.897 | locus YOR184W, strain ser1, stronger effect = lower value 0.43 | locus YOR231W, strain MKK1, stronger effect = lower value 0.757 | locus YOR270C, strain vph1, stronger effect = lower value 0.613 | locus YOR290C, strain snf2, stronger effect = lower value 0.792 | locus YPL051W, strain arl3, stronger effect = lower value 0.868 | locus YPL078C, strain atp4, stronger effect = lower value 0.799 | locus YPL106C, strain sse1, stronger effect = lower value 0.76 | locus YPL256C, strain CLN2, stronger effect = lower value 0.74 | locus YPR163C, strain tif3, stronger effect = lower value 0.432 | locus YPR167C, strain met16, stronger effect = lower value 0.889 | strain wtn01, stronger effect = lower value 0.811
